Inhibition data for 34 molecules are collected here from ChEMBL document CHEMBL1961873, “Compounds: GSK PKIS; Assays: Nanosyn kinase panel” (2012).

SMILES strings stand for the structures.

Chain of Casein kinase I isoform gamma-3 (Homo sapiens) (Q9Y6M4 whole entry, looked up, canonical isoform): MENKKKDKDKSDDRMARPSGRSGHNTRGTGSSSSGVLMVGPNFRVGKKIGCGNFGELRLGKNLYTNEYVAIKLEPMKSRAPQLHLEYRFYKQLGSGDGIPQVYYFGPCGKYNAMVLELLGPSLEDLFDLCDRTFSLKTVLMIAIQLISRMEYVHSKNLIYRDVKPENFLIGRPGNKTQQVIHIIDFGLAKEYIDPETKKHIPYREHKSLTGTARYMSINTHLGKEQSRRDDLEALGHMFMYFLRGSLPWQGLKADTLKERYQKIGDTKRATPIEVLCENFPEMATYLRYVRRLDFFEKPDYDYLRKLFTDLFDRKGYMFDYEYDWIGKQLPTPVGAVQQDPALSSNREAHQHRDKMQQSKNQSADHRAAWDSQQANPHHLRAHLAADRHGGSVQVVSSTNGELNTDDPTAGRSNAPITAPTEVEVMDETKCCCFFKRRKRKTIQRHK

One experiment addresses Casein kinase I isoform gamma-3 (Homo sapiens) (UniProt Q9Y6M4). To be noted: at 0.1 µM.
Take `NS(=O)(=O)c1ccc(N/N=C2\C(=O)Nc3ccc(C(=O)NCCCn4ccnc4)cc32)cc1`: the inhibition (usually the change of the read-out against control, counted positive when it falls) was found to be 5.52%.

With `O=C(Nc1ccc(Oc2ccc3[nH]c(NC(=O)c4ccccc4)nc3c2)cc1)Nc1cc(C(F)(F)F)ccc1F`, the inhibition amounted to 1.5%.

On to `COc1ccc2cc(-c3c(-c4ccncc4)nc(-c4ccc([S+](C)[O-])cc4C)n3C)ccc2c1` (stereo not drawn), for which the inhibition was -1.01%.

With `Cc1ccc(NC(=O)c2ccoc2)cc1-c1ccc(C(=O)NCC2CC2)cc1`, the inhibition was determined as 2.63%.

With `C[C@@H](Oc1cc(-n2cnc3ccc(OC4CCN(C)CC4)cc32)sc1C(N)=O)c1ccccc1Cl`, the inhibition was -1.77%.

Take `CN(c1ccc(NC(=O)Nc2c(Cl)cccc2Cl)cc1)c1ccnc(Nc2cccc(CS(C)(=O)=O)c2)n1`: the inhibition is 1.67%.

In the case of `Fc1ccc(-c2ncn(C3CCNCC3)c2-c2ccnc(Oc3ccc(Oc4ccccc4)cc3)n2)cc1`, the inhibition stood at 7.8%.

In the case of `COc1cccc(/C=N/Nc2ncnc3c2cnn3-c2cccc(OC)c2)c1`, the inhibition amounted to 2.41%.

In the case of `O=C(Nc1n[nH]c2nc(-c3ccc(O)cc3)c(Br)cc12)C1CC1`, the inhibition was found to be 1.39%.

Turning to `COc1cc2ncn(-c3cc(OCc4ccccc4C(F)(F)F)c(C(C)=O)s3)c2cc1OC`, the inhibition was determined as 2.1%.

Turning to `Cc1ccc(C(=O)NC2CCC2)cc1-c1ccc(C(=O)NCC2CC2)cc1`, the inhibition amounted to 2.2%.

`COC(=O)Nc1nc2ccc(Sc3ccc(NC(=O)Nc4cc(C(F)(F)F)ccc4F)cc3)cc2[nH]1`: the inhibition was determined as 0.1%.

Consider `COc1ccc(-c2ccc3c(NC(=O)C4CC4)n[nH]c3n2)cc1`, for which the inhibition amounted to 1.89%.

In the case of `Cc1ccc(C(=O)NC(C)C)cc1-c1ccc(C(=O)NCC2CC2)cc1`, the inhibition was -2.79%.

Consider `O=C(Nc1n[nH]c2cc(-c3ccccc3)ccc12)C1CC1`, for which the inhibition amounted to 4.39%.

Regarding `CNC(=O)c1cncc(/C=C/c2c(C)cccc2C)c1`, the inhibition is -1.38%.

`C/C(Nc1ccc(S(N)(=O)=O)cc1)=C1/C(=O)Nc2ccccc21`: the inhibition was -1.23%.

Consider `NC(=O)c1ccc(Oc2nccc(-c3c(-c4ccc(F)cc4)ncn3C3CCNCC3)n2)cc1`, for which the inhibition was 4.74%.

For the molecule `NC(=O)Cc1ccccc1Oc1nccc(-c2c(-c3ccc(F)cc3)ncn2C2CCNCC2)n1`, the inhibition is 3.98%.

`NCc1ccc(-n2c(-c3nonc3N)nc3cnccc32)cc1`: the inhibition was 2.05%.

For the molecule `O=C(Nc1n[nH]c2cc(-c3cc(F)ccc3F)ccc12)C1CC1`, the inhibition amounted to 1.27%.

Regarding `NS(=O)(=O)c1ccc(N/N=C2\C(=O)Nc3ccc(-c4cnco4)cc32)cc1`, the inhibition was -3.27%.

As to `N#Cc1ccc(Oc2nccc(-c3c(-c4ccc(F)cc4)ncn3C3CCNCC3)n2)cc1`, the inhibition was found to be 1.83%.

Turning to `O=C(Nc1n[nH]c2nc(-c3ccco3)ccc12)C1CC1`, the inhibition is -1.28%.

`NS(=O)(=O)c1ccc(Nc2cc(-c3ccc(O)c(F)c3)n[nH]2)cc1`: the inhibition was -3.13%.

As to `COc1cccc(-n2cnc3c(N/N=C/c4ccncc4)ncnc32)c1`, the inhibition was -3.39%.

For `COc1cc(N2CCN(C(C)C)CC2)ccc1Nc1nc(Nc2ccc(F)cc2C(=O)NC[C@@H](O)CO)c2cc[nH]c2n1`, the inhibition is 2.74%.

As for `Fc1ccc(-c2ncn(C3CCNCC3)c2-c2ccnc(Oc3ccc4c(c3)OCO4)n2)cc1`, the inhibition stood at 4.73%.

For `COc1cc(Nc2ncc(-c3ccccc3)o2)cc(OC)c1OC`, the inhibition is -0.27%.

With `Fc1ccc(-c2nc3n(c2-c2ccncc2)CCS3)cc1`, the inhibition stood at 0.7%.

Take `COc1ccc(C2=C(N3CCc4ccccc43)C(=O)NC2=O)cc1`: the inhibition was determined as 1.81%.

In the case of `C[C@@H](Oc1cc(-n2cnc3ccc(OCC4CCN(C)CC4)cc32)sc1C(N)=O)c1ccccc1Cl`, the inhibition turned out to be 3.89%.

For `O=C(NCC1CC1)c1ccc(-c2cccc(C(=O)NC3CC3)c2)cc1`, the inhibition came out at 0.19%.

As for `Fc1ccc(-c2ncn(CCCN3CCOCC3)c2-c2ccncc2)cc1`, the inhibition worked out at 0%.

For a further experiment the target is unchanged. The conditions noted are these: at 1 µM.
On to `NS(=O)(=O)c1ccc(N/N=C2\C(=O)Nc3ccc(C(=O)NCCCn4ccnc4)cc32)cc1`, for which the inhibition was determined as 12.9%.

Take `O=C(Nc1ccc(Oc2ccc3[nH]c(NC(=O)c4ccccc4)nc3c2)cc1)Nc1cc(C(F)(F)F)ccc1F`: the inhibition came to 2.93%.

As to `COc1ccc2cc(-c3c(-c4ccncc4)nc(-c4ccc([S+](C)[O-])cc4C)n3C)ccc2c1` (stereo not drawn), the inhibition is -1.93%.

As for `Cc1ccc(NC(=O)c2ccoc2)cc1-c1ccc(C(=O)NCC2CC2)cc1`, the inhibition was determined as 2.71%.

With `C[C@@H](Oc1cc(-n2cnc3ccc(OC4CCN(C)CC4)cc32)sc1C(N)=O)c1ccccc1Cl`, the inhibition is -4.38%.

In the case of `CN(c1ccc(NC(=O)Nc2c(Cl)cccc2Cl)cc1)c1ccnc(Nc2cccc(CS(C)(=O)=O)c2)n1`, the inhibition was -1.25%.

On to `Fc1ccc(-c2ncn(C3CCNCC3)c2-c2ccnc(Oc3ccc(Oc4ccccc4)cc3)n2)cc1`, for which the inhibition was 26.3%.

In the case of `COc1cccc(/C=N/Nc2ncnc3c2cnn3-c2cccc(OC)c2)c1`, the inhibition is 1.09%.

Take `O=C(Nc1n[nH]c2nc(-c3ccc(O)cc3)c(Br)cc12)C1CC1`: the inhibition is 4.72%.

As to `COc1cc2ncn(-c3cc(OCc4ccccc4C(F)(F)F)c(C(C)=O)s3)c2cc1OC`, the inhibition is 2.97%.

For the molecule `Cc1ccc(C(=O)NC2CCC2)cc1-c1ccc(C(=O)NCC2CC2)cc1`, the inhibition came to 2.4%.

Turning to `COC(=O)Nc1nc2ccc(Sc3ccc(NC(=O)Nc4cc(C(F)(F)F)ccc4F)cc3)cc2[nH]1`, the inhibition is 0.39%.

With `COc1ccc(-c2ccc3c(NC(=O)C4CC4)n[nH]c3n2)cc1`, the inhibition turned out to be 2.61%.

Turning to `Cc1ccc(C(=O)NC(C)C)cc1-c1ccc(C(=O)NCC2CC2)cc1`, the inhibition was -1.44%.

As to `O=C(Nc1n[nH]c2cc(-c3ccccc3)ccc12)C1CC1`, the inhibition was determined as 4.52%.

On to `CNC(=O)c1cncc(/C=C/c2c(C)cccc2C)c1`, for which the inhibition is -0.55%.

As to `C/C(Nc1ccc(S(N)(=O)=O)cc1)=C1/C(=O)Nc2ccccc21`, the inhibition was 19.1%.

Regarding `NC(=O)c1ccc(Oc2nccc(-c3c(-c4ccc(F)cc4)ncn3C3CCNCC3)n2)cc1`, the inhibition is 9.02%.

Turning to `NC(=O)Cc1ccccc1Oc1nccc(-c2c(-c3ccc(F)cc3)ncn2C2CCNCC2)n1`, the inhibition was determined as 8.65%.

For `NCc1ccc(-n2c(-c3nonc3N)nc3cnccc32)cc1`, the inhibition is 10.7%.

In the case of `O=C(Nc1n[nH]c2cc(-c3cc(F)ccc3F)ccc12)C1CC1`, the inhibition came to 2.99%.

As for `NS(=O)(=O)c1ccc(N/N=C2\C(=O)Nc3ccc(-c4cnco4)cc32)cc1`, the inhibition was 0.29%.

As for `N#Cc1ccc(Oc2nccc(-c3c(-c4ccc(F)cc4)ncn3C3CCNCC3)n2)cc1`, the inhibition amounted to 5.34%.

As for `O=C(Nc1n[nH]c2nc(-c3ccco3)ccc12)C1CC1`, the inhibition came out at 0.46%.

Turning to `NS(=O)(=O)c1ccc(Nc2cc(-c3ccc(O)c(F)c3)n[nH]2)cc1`, the inhibition came out at 4.18%.

For the molecule `COc1cccc(-n2cnc3c(N/N=C/c4ccncc4)ncnc32)c1`, the inhibition is -3.3%.

On to `COc1cc(N2CCN(C(C)C)CC2)ccc1Nc1nc(Nc2ccc(F)cc2C(=O)NC[C@@H](O)CO)c2cc[nH]c2n1`, for which the inhibition came out at 31.8%.

As for `Fc1ccc(-c2ncn(C3CCNCC3)c2-c2ccnc(Oc3ccc4c(c3)OCO4)n2)cc1`, the inhibition is 17.9%.

Consider `COc1cc(Nc2ncc(-c3ccccc3)o2)cc(OC)c1OC`, for which the inhibition was -0.18%.

For the molecule `Fc1ccc(-c2nc3n(c2-c2ccncc2)CCS3)cc1`, the inhibition was determined as 8.82%.

On to `COc1ccc(C2=C(N3CCc4ccccc43)C(=O)NC2=O)cc1`, for which the inhibition worked out at 3.33%.

Take `C[C@@H](Oc1cc(-n2cnc3ccc(OCC4CCN(C)CC4)cc32)sc1C(N)=O)c1ccccc1Cl`: the inhibition came out at 5.6%.

In the case of `O=C(NCC1CC1)c1ccc(-c2cccc(C(=O)NC3CC3)c2)cc1`, the inhibition came to 2.3%.

`Fc1ccc(-c2ncn(CCCN3CCOCC3)c2-c2ccncc2)cc1`: the inhibition is -0.19%.
